Each structure is given as a SMILES string. Out of some 69,000 compounds screened, about 8,600 (12%) showed an effect of 50% or more. What follows is part of a selection rich in strong results, with near analogues and random picks from the rest.

In this assay the test system is Plasmodium berghei. The experiment in a line: Screen against P. berghei liver stage (PbLuc), transformed with Luciferase, at 10uM. In kind it is functional, HepG2. The settings on record: tested at 10 uM.
As to `Cn1cccc1CN1CCC2(CCCN(C(=O)c3cnccn3)C2)C1` (stereo not drawn), the INHIBITION was determined as 2.01%.
Then `Cc1n[nH]c(C)c1C(N)C(=O)NCCc1csc(C(C)C)n1` (stereo not drawn), with -10.8%; and `Cc1nc(C)n(C2CCCN(C(=O)c3ccc(F)c(F)c3)C2)n1` (stereo not drawn), with 6.333%; and `Cc1cc(C)nc(NCCC(=O)NCCn2ccc3ccccc32)n1`, with 41.5%.
Then `Cc1nccn1CCC1CCCCN1C(=O)c1ccc2[nH]nnc2c1` (stereo not drawn), with -5.29%; and `COC(=O)N1CCCCC1C(=O)N1CCCN(c2ccnc(C)c2)CC1` (stereo not drawn), with 15.9%.
`CCOc1cc(CNCc2nc(C)cc(=O)[nH]2)c(Cl)cc1OC(C)C`: the INHIBITION turned out to be 39.6%.
With `CNC(=O)c1cc2c(nc1N(C)C)CCN(S(=O)(=O)C1CC1)CC2`, the INHIBITION is recorded as 9.3%.
For the compound `Cc1cnc(C(=O)N[C@H]2CN(CCS(C)(=O)=O)C[C@@H]2C2CC2)cn1`, the INHIBITION was found to be 53.9%.
For `O=C(c1ccno1)N1CCO[C@@H]2CC(COCc3ccccn3)C[C@H]21` (stereo partly drawn), the INHIBITION was determined as 8.6%.
Regarding `Cc1nc(C(C)C)sc1C(=O)N1CCC(C(N)=O)CC1`, the INHIBITION was -49.2%.
In the case of `Cc1nc(C)c(C(=O)N2CCc3nnc(C4CCCCN4C)n3CC2)s1` (stereo not drawn), the INHIBITION is on record as -12.4%.
In the case of `Cc1nc(CN2C[C@@H]3COC[C@]3(COCC(=O)N(C)C)C2)cs1`, the INHIBITION came to 43.1%.
As for `Cc1nc(C2CCCN2C(=O)CN(C)Cc2ccccc2)no1` (stereo not drawn), the INHIBITION is 34%.
Then `COc1ccc(C(C)(C)C)cc1CN1CCn2c(CO)nnc2C1`, with 48.4%; and `CCS(=O)(=O)N1CCCc2ccc(NC(=O)Cc3ccc(F)cc3)cc21`, with 56.1%.
The same measure for `CN(C)c1cc(C(=O)N2CCCC2c2cnn(C)c2)ccn1` (stereo not drawn): 22.3%.
Take `O=c1cc(-c2ccccc2)nc2n1CCCCC2`: the INHIBITION is 49%.
Regarding `Cc1nc(-c2ccccc2)ccc1C(=O)N1CCN(CCO)CC1`, the INHIBITION is listed as 71.2%.
The same measure for `CN(C)c1nccc(NCc2cc(-c3cccs3)n[nH]2)n1`: 18.9%; for `O[C@@H]1CN(c2nc3ccccc3o2)CC[C@H]1c1ccc2c(c1)OCO2`: 39.3%.
`COc1ccccc1OCC(=O)NCC(C)(O)C1CC1` (stereo not drawn): the INHIBITION was -3.51%.
With `Cc1ncc(CNC(C)(C)CO)c2cc(C(=O)c3ccc(Br)cc3)oc12`, the INHIBITION is 65.3%.
Consider `CSCC(=O)N1CCC2(CC1)c1ccccc1CC2O` (stereo not drawn), for which the INHIBITION stood at 65.1%.
For the compound `O=S(=O)(NCCCn1cncn1)c1ccc2c(c1)CCO2`, the INHIBITION is given as 44.9%.
On to `Cc1cc2n(n1)CC(CNC1CCN(Cc3ccccc3C)CC1)CN2` (stereo not drawn), for which the INHIBITION is on record as 16.6%.
The same measure for `CN(C)C(=O)[C@H]1C[C@@H]2CCN(C3CCOCC3)C[C@@H]2O1`: -0.371%; for `CCc1csc(C2CCCN(C(=O)c3ccnc(N(C)C)c3)C2)n1` (stereo not drawn): 27.6%.
As to `CC(NC(=O)NCCOc1ccc(F)c(F)c1)c1nncn1C` (stereo not drawn), the INHIBITION is given as 0.0932%.
Then `CCOc1ncccc1CNC(=O)Nc1cc(C)nn1C`, with -19.6%; and `COC1CCN(c2ccc(F)cc2CN(C)C(=O)c2cc[nH]n2)CC1`, with -74.8%.
Then `COc1cccc(CNC(=O)CC2CSc3nc(C)c(C)c(=O)n32)c1` (stereo not drawn), with 27%.
For the compound `CC(=O)N1CCN(C(=O)c2cnn(-c3ccccc3Cl)c2)CC1`, the INHIBITION was 56.1%.
The same measure for `CCc1cc(NCc2cc3n(n2)CCCN(S(C)(=O)=O)C3)nc(C)n1`: 53%.
As to `COc1ccccc1-c1cc(C(=O)Nc2nc[nH]n2)[nH]n1`, the INHIBITION is given as -36%.
Then `COC(=O)[C@H](C)NC(=O)c1nc(C2CC2)n(-c2ccccc2Cl)n1`, with -20.8%; and `Cc1noc(C)c1C(=O)N1CCCN(Cc2cscn2)CC1`, with 9.64%; and `Cc1ccc(C(=O)N2CCc3ncc(Cn4cccn4)n3CC2)cn1`, with 30.3%.
Then `COc1ccc2cc(CN(C)CCc3cn[nH]c3)c(=O)[nH]c2c1`, with 36.5%; and `COc1ccc(O)c(C(=O)NCC2CCCN(C3CCOCC3)C2)c1` (stereo not drawn), with 14.3%.
Turning to `CC(C)c1nc(CN2CCCN(Cc3nnc(C4CC4)o3)CC2)no1`, the INHIBITION is recorded as -33.5%.
Turning to `CCOC(=O)[C@H]1CNC[C@H]1C(=O)OCC`, the INHIBITION was 22%.
Regarding `Cc1nc(-c2ccc(C(=O)O)cc2)cc(C2CCCN(C(C)C)C2)n1` (stereo not drawn), the INHIBITION was determined as 41.2%.
With `CCS(=O)(=O)N1CCC2(COCc3cnc(N4CCOCC4)nc32)C1` (stereo not drawn), the INHIBITION is listed as -50.9%.
Consider `COc1cc(N2CCC3(C2)CN(c2cccnc2)C(=O)CN3C)ncn1` (stereo not drawn), for which the INHIBITION is reported as 30.3%.
As to `CC(Nc1nccc(CCC(F)(F)F)n1)c1nc(-c2ccncc2)no1` (stereo not drawn), the INHIBITION is recorded as 50.4%.
`Cc1noc(C)c1-c1cncc(CC2CCN(C(=O)c3cc[nH]n3)C2)n1` (stereo not drawn): the INHIBITION is reported as 22%.
With `CN(C)c1nccc(N(C)C2CCCCC2)n1`, the INHIBITION is given as 25.5%.
Regarding `O=C(NCc1cccnc1)C1CC(=O)N(CC2CC2)C1` (stereo not drawn), the INHIBITION is 37%.
Turning to `COCCN1C[C@@H]2CN(Cc3ccsc3)CCC[C@]2(C(=O)O)C1`, the INHIBITION was found to be 3.47%.
Regarding `COc1cccc(CN2CCCC2c2ccc[nH]2)c1` (stereo not drawn), the INHIBITION was 62.6%.
As to `Cc1ccc(NC(=O)Cn2cc(I)cn2)cc1`, the INHIBITION was 23.2%.
Then `CNC(=O)NC(=O)CCN1CCN(c2nccs2)CC1`, with 11.9%.
Regarding `N[C@H]1CN(S(=O)(=O)c2cccnc2)C[C@@H]1C1CC1`, the INHIBITION is given as 1.98%.
For `O=C(CCCc1ccccn1)Nc1cccc(N2CCCNC2=O)c1`, the INHIBITION stood at 11.2%.
For `O=C1N(Cc2ccc(F)c(F)c2)CCCC1(O)CNCc1ccccn1` (stereo not drawn), the INHIBITION stood at 4.25%.
Consider `O=C(NCc1ccccc1)N1Cc2nc(COCC3CC3)oc2C1`, for which the INHIBITION was 44.2%.
For the compound `CCOCCC(=O)Nc1cc(C(N)=O)ccc1N1CCCC(C)C1` (stereo not drawn), the INHIBITION was determined as 73%.
The same measure for `COc1ccc(NC(C)C(=O)N2CCN(c3ncccn3)CC2)cn1` (stereo not drawn): 29.2%; for `Cc1cnc(N2CC[C@@H]3O[C@@H](COCC(=O)N(C)C)CC[C@@H]32)nc1`: 18.2%; for `COc1ccc(C(=O)NCC2CCCN(C3CCOCC3)C2)c(O)c1` (stereo not drawn): 57.4%.
On to `CC(=O)N1CCC2(CC1)COCCN2CCN(C)C`, for which the INHIBITION is on record as -8.94%.
Then `CC(Nc1cccc(CN2CCOC2=O)c1)C(=O)NC(=O)NC(C)(C)C` (stereo not drawn), with 3.75%; and `COc1cccc(CN2CCC3(CCN(c4ncc(C)cn4)C3)C2=O)c1` (stereo not drawn), with 37.9%; and `CNc1nc(C)c(C(=O)N2CCC(C(O)Cc3ccccc3)CC2)s1` (stereo not drawn), with 61.2%.
Turning to `O=C(NCC1CC1)c1cc(C2CC2)nc2onc(C3CCCNC3)c12` (stereo not drawn), the INHIBITION is -3.11%.
For the compound `O=C(NC[C@@H]1CCCO1)c1cc(Br)cnc1N1CCCCC1`, the INHIBITION is recorded as 20.4%.
Regarding `COCC(=O)N1CCC2(CC1)NC(=O)c1ccccc12`, the INHIBITION was determined as 46.7%.

Values taken from ChEMBL document CHEMBL4513216, “Probing the Open Global Health Chemical Diversity Library for Multistage-Active Starting Points for Next-Generation Antimalarials” (ACS Infect Dis, 2020).
